The record followed here is PubChem BioAssay (NCATS).

Inconclusive results are not listed. Active and inactive are the calls of the source. Calls come from the whole dose curve; as a rule, active = well fitted curve in the direction sought with a large enough effect; inconclusive = small, poorly fitted or top-dose-only effect, or another doubt; inactive = no such curve, though single readings can be large; an effect the other way counts as inactive or inconclusive.

Assay [1] can be described thus: NS1 protein of Zika virus - qHTS assay to identify small molecule inhibitors in human HEK 293 cells (AID 1347053). Note: nearly all actives have a fitted effect of over 55% in size. Note: potency is the fitted concentration of half-maximal effect. Put shortly: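 Compound-treated (1 h pre-infection) HEK 293 cells infected with ZIKV MR766, MOI = 0.5; after 24 h at 37 C, NS1 read by TR-FRET; data normalized to uninfected and infected controls.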
On the technique in general: Quantitative high-throughput screening tests each substance at several concentrations.

A short description of assay [2]: qHTS of pediatric cancer cell lines to identify multiple opportunities for drug repurposing: Primary screen for TC32 cells (AID 1347089). Note: nearly all actives have a fitted effect of over 60% in size. Note: potency is the fitted concentration of half-maximal effect. In outline:
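qHTS, TC32, 48 h drug treatment, CellTiter-Glo luminescence as a proxy for metabolically active cells; primary top concentration 46 µM (MIPE 11-pt, NPC 8-pt); confirmatory 11-pt.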

The nature of assay [3]: qHTS of pediatric cancer cell lines to identify multiple opportunities for drug repurposing: Primary screen for SJ-GBM2 cells (AID 1347091). Note: potency is the fitted concentration of half-maximal effect. In outline:
(§1)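 Viability measured as metabolically active cells via CellTiter-Glo luminescence following 48 hours of compound exposure, 11-point dilutions in confirmatory testing. 500-1,000 cells/well plated 5 hours before dosing; controls were DMSO and 2.3 µM bortezomib.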

The nature of assay [4]: qHTS of pediatric cancer cell lines to identify multiple opportunities for drug repurposing: Primary screen for A673 cells (AID 1347092). Note: potency is the fitted concentration of half-maximal effect; nearly all actives have a fitted effect of over 45% in size. Put shortly:
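Luminescence from CellTiter-Glo, taken after 15 min at room temperature, served as the proxy for metabolically active cells following 48 h treatment. Both potency and efficacy were taken from curves fitted to the titration data.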

A short description of assay [5]: qHTS of pediatric cancer cell lines to identify multiple opportunities for drug repurposing: Primary screen for SK-N-MC cells (AID 1347093). Note: potency is the fitted concentration of half-maximal effect. In outline:
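Metabolically active cells were quantified by ATP-dependent luminescence (CellTiter-Glo, 15 min at room temperature) following 48 h treatment. Cells had been plated at 500-1,000 per well and settled for 5 h beforehand.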

Assay [6] is described as follows: qHTS of pediatric cancer cell lines to identify multiple opportunities for drug repurposing: Primary screen for BT-37 cells (AID 1347094). Note: potency is the fitted concentration of half-maximal effect. Put shortly: (§2)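 Readout: CellTiter-Glo luminescence, 48 h treatment. Controls DMSO (neutral) and bortezomib 2.3 µM final (positive). Potency and efficacy taken from primary-screen concentration-response curves.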
A short description of assay [7]: qHTS of pediatric cancer cell lines to identify multiple opportunities for drug repurposing: Primary screen for NB-EBc1 cells (AID 1347095). Note: potency is the fitted concentration of half-maximal effect. In outline: as §2
Assay [8] is described as follows: qHTS of pediatric cancer cell lines to identify multiple opportunities for drug repurposing: Primary screen for LAN-5 cells (AID 1347100). Note: potency is the fitted concentration of half-maximal effect. Put shortly: (§3)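 Viability after 48 h compound treatment at 37C, 500-1,000 cells/well, read as ATP luminescence with CellTiter-Glo. Primary screens used 11-point (MIPE, 0.78 nM-46 µM) or 8-point (NPC, 0.59 nM-46 µM) final concentrations; follow-up screens used 11-point dilutions.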

Assay [9] can be described thus: qHTS of pediatric cancer cell lines to identify multiple opportunities for drug repurposing: Primary screen for OHS-50 cells (AID 1347103). Note: nearly all actives have a fitted effect of over 40% in size. Note: potency is the fitted concentration of half-maximal effect. Put shortly:
(§4)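 Cells (500-1,000/well) rested 5 h, then received compounds for 48 h; metabolically active cells were measured by CellTiter-Glo luminescence. Final concentrations spanned up to 46 µM (MIPE, 11-point) or 0.59 nM-46 µM (NPC, 8-point) in primary screens, 11-point in follow-ups.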

A short description of assay [10]: qHTS of pediatric cancer cell lines to identify multiple opportunities for drug repurposing: Primary screen for U-2 OS cells (AID 1347096). Note: nearly all actives have a fitted effect of over 50% in size. In outline:
as §3

Assay [11] can be described thus: qHTS of pediatric cancer cell lines to identify multiple opportunities for drug repurposing: Primary screen for NB1643 cells (AID 1347099). Note: nearly all actives have a fitted effect of over 50% in size. Note: potency is the fitted concentration of half-maximal effect. Put shortly: as §2
Assay [12] is described as follows: qHTS of pediatric cancer cell lines to identify multiple opportunities for drug repurposing: Primary screen for Rh18 cells (AID 1347102). Note: nearly all actives have a fitted effect of over 65% in size. Put shortly:
as §3

Assay [13] in a line: qHTS of pediatric cancer cell lines to identify multiple opportunities for drug repurposing: Primary screen for Saos-2 cells (AID 1347097). Note: nearly all actives have a fitted effect of over 40% in size. Note: potency is the fitted concentration of half-maximal effect. Put shortly:
as §2

The nature of assay [14]: qHTS of pediatric cancer cell lines to identify multiple opportunities for drug repurposing: Primary screen for BT-12 cells (AID 1347101). Note: nearly all actives have a fitted effect of over 25% in size. Note: potency is the fitted concentration of half-maximal effect. Put shortly:
as §4

Assay [15] in a line: qHTS of pediatric cancer cell lines to identify multiple opportunities for drug repurposing: Primary screen for SK-N-SH cells (AID 1347098). Note: potency is the fitted concentration of half-maximal effect; nearly all actives have a fitted effect of over 65% in size. In outline: as §4
Assay [16] in a line: qHTS of pediatric cancer cell lines to identify multiple opportunities for drug repurposing: Primary screen for DAOY cells (AID 1347090). Note: series mostly up to about 46 µM; nearly all actives have a fitted effect of over 55% in size. In outline: as §1

Regarding `CCOc1cc(N2CCC(O)CC2)ccc1Nc1ncc2c(n1)N(C)c1ccccc1C(=O)N2C`, the Potency entry in assay [1] was “inactive”. Further, the Potency was 23.4 µM (active) in assay [2]; 0.132 µM (active) in assay [3]; 0.0047 µM (active) in assay [4]; 0.332 µM (active) in [5]; 0.0544 µM (active) in [6]; 0.833 µM (active) in assay [7]. The Potency in [8] is 0.0935 µM (active); in assay [9] it was 0.0432 µM (active).
On to `CCOc1ccc(Cc2cc([C@@H]3O[C@H](CO)[C@@H](O)[C@H](O)[C@@H]3O)ccc2Cl)cc1`, for which the Potency result in [1], in assay [2], in [10], in assay [11] and in assay [12] was “inactive” in each case. Besides, the Potency in [4] is 23.5 µM (active); in assay [5], 20.9 µM (active).
For the compound `CCOc1ccn(-c2ccc(F)cc2)c(=O)c1C(=O)Nc1ccc(Oc2ccnc(N)c2Cl)c(F)c1`, the Potency result in [1], in assay [2] and in [10] was “inactive” in each case. The Potency was 0.059 µM (active) in assay [3]; 18.7 µM (active) in assay [4]; 13.2 µM (active) in assay [5]; 16.6 µM (active) in [13]; 7.43 µM (active) in assay [8]; 19.3 µM (active) in [9].
For the compound `CCn1c(-c2nonc2N)nc2cnc(Oc3cccc(NC(=O)c4ccc(OCCN5CCOCC5)cc4)c3)cc21`, the Potency in assay [1] is 14.8 µM (active); in [3], 0.235 µM (active); in assay [5], 7.43 µM (active); in [8], 2.96 µM (active); in assay [14], 6.11 µM (active); in assay [9], 15.3 µM (active). Besides, the Potency result in assay [2], in [7], in [10] and in assay [12] was “inactive” each time.
For the compound `COc1ccc(-c2oc3cc(OC)ccc3c2C(=O)c2ccc(C#N)cc2)cc1`, the Potency entry in [1], in assay [2], in [10] and in assay [12] was “inactive” throughout. Further, the Potency in [3] is 1.18 µM (active); in assay [4], 0.0935 µM (active); in assay [5], 4.18 µM (active); in assay [7], 7.43 µM (active); in [15] it was 24.1 µM (active); in assay [8], 0.833 µM (active). Further, the figures for the Potency in assay [14] and in [9] were 1.09 µM (active) and 0.968 µM (active), respectively.
For `COc1ccc(COc2cc3oc(=O)c4cc(C(C)O)ccc4c3cc2OC)cc1` (stereo not drawn), the Potency entry in assay [1], in assay [2], in assay [10], in assay [11] and in assay [8] was “inactive” throughout. The results for the Potency in assay [3], in assay [7] and in [13] were 10.5 µM (active), 10.5 µM (active) and 14.8 µM (active), respectively.
Regarding `Clc1ccc(Nc2nnc(Cc3ccncc3)c3ccccc23)cc1`, the Potency entry in assay [1], in assay [2], in assay [3], in assay [7], in assay [10] and in assay [11] was “inactive” in each case. In addition, the Potency entry in [8] was “inactive”. In addition, the Potency in assay [5] was 2.35 µM (active); in [9], 19.5 µM (active).
In the case of `O=C(c1cc(Cc2n[nH]c(=O)c3ccccc23)ccc1F)N1CCN(C(=O)C2CC2)CC1`, the Potency entry in assay [1], in assay [10] and in [12] was “inactive” throughout. The Potency in assay [2] is 16.5 µM (active); in [4], 5.9 µM (active); in [5] it was 7.43 µM (active); in assay [7] it was 10.5 µM (active); in [15] it was 21.5 µM (active); in assay [11], 14.8 µM (active). Besides, the results for the Potency in assay [8] and in assay [9] were 14.8 µM (active) and 24.3 µM (active), respectively.
As for `CCOc1cc(C(=O)Nc2ccc(Cl)c(-c3nc4ccccc4[nH]3)c2)cc(OCC)c1OCC`, the Potency entry in assay [1], in assay [2], in assay [3], in assay [7], in assay [14] and in assay [12] was “inactive” each time. Besides, in assay [9], the Potency result is “inactive”. The Potency in assay [15] is 5.41 µM (active); in [11] it was 11.8 µM (active).
As to `O=c1[nH]c(-c2ccc(C(F)(F)F)cc2)nc2c1CSCC2`, the Potency entry in [1], in assay [2], in assay [3], in assay [10], in assay [8] and in assay [12] was “inactive” each time. Moreover, the Potency is 14.8 µM (active) in assay [4] and 13.2 µM (active) in assay [5].
As for `COc1cc(Oc2ccnc3cc(OC)c(OC)cc23)ccc1NC(=O)NC(C)c1nccs1` (stereo not drawn), the Potency entry in [1], in assay [2], in [16], in assay [10], in assay [11] and in [12] was “inactive” in each case.
As for `Cc1ccc(-n2nc(C(C)(C)C)cc2NC(=O)Nc2ccc(OCCN3CCOCC3)c3ccccc23)cc1`, the Potency result in assay [1], in assay [2], in assay [3], in [6], in [7] and in assay [10] was “inactive” in each case. The Potency result in [13], in assay [8] and in assay [12] was “inactive” in each case. Besides, the Potency in [4] was 4.69 µM (active); in assay [5] it was 0.662 µM (active); in [15], 0.541 µM (active).
Consider `C[C@@H]1CN(Cc2ccc(F)cc2)[C@@H](C)CN1C(=O)c1cc2c(C(=O)C(=O)N(C)C)cn(C)c2cc1Cl`, for which the Potency entry in [1], in assay [2], in [6] and in [12] was “inactive” in each case. Further, the figures for the Potency in [4], in assay [5] and in [11] were 14.8 µM (active), 0.0372 µM (active) and 2.64 µM (active), respectively.
For the compound `Cc1ccc(NC(=O)c2cccc(C(C)(C)C#N)c2)cc1Nc1ccc2ncn(C)c(=O)c2c1`, the Potency result in [1] and in assay [2] was “inactive” throughout. The Potency in [4] is 14.8 µM (active); in [5], 18.7 µM (active); in [7], 5.26 µM (active); in [15], 24.1 µM (active); in assay [11], 18.7 µM (active).
`CCOc1cc(C=C2C(=O)N(c3ccccc3)N=C2C)cc(Cl)c1OCC(=O)OC`: the Potency result in assay [1], in assay [2], in assay [6], in assay [10], in [13] and in assay [14] was “inactive” throughout. In addition, the Potency in assay [5] is 11.8 µM (active); in assay [7] it was 20.9 µM (active); in assay [8], 18.7 µM (active).
